Among the test systems are SK-MEL-2 melanoma; EKVX NSCLC; SN12C renal; UO-31 renal; TK-10 renal; ACHN renal; CAKI-1 renal; A498 renal; CCRF-CEM leukemia; MOLT-4 leukemia; RPMI-8226 leukemia; OVCAR-8 ovarian; OVCAR-5 ovarian; OVCAR-4 ovarian; SK-OV-3 ovarian; IGROV1 ovarian; OVCAR-3 ovarian; HS 578T breast; NCI/ADR-RES ovarian.
Experiment in all cases: NCI-60 one-dose screen, 48 h (100 = growth as untreated, 0 = no growth, -100 = all killed)
Settings in all cases: 10 µM unless noted

This is part of a sample that, as a whole, favours compounds with a hit. Of some 83,000 tested, about 20% had one in any assay.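 How to read the values: 0–100, growth inhibition (40 = 60% inhibited); 0, no net growth; -100 to 0, cell death (-40 = 40% of starting cells died; -100 = all dead).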 Unmarked numbers belong to inactive results. Active and inactive are the calls of the source. Rule for the calls: active = growth percent below 10; inactive = the rest.

As for `COc1ccc(-c2c(N)n[nH]c2-c2ccc(Cl)cc2O)cc1OC`, the growth in the assay on SK-MEL-2 melanoma was 78.7%; with EKVX NSCLC, 109%; in the assay on SN12C renal, 52.4%; in the assay on UO-31 renal, 74%; with TK-10 renal, 102%; in the assay with ACHN renal, 96.1%. The growth with CAKI-1 renal was 90.5%; in the assay with A498 renal, 86.6%; in the assay on CCRF-CEM leukemia it was 69.1%; in the assay with MOLT-4 leukemia, 107%; in the assay with RPMI-8226 leukemia it was 74.5%; with OVCAR-8 ovarian, 87.1%. For the same molecule, the growth was 72.6% in the assay with OVCAR-5 ovarian; 94.1% in the assay with OVCAR-4 ovarian; 102% in the assay with SK-OV-3 ovarian; 92.3% with IGROV1 ovarian; 95.6% in the assay on OVCAR-3 ovarian; 89.2% in the assay with HS 578T breast. Further, in the assay with NCI/ADR-RES ovarian, the growth is 90.4%.

On to `COc1cc(CCC[P+](c2ccccc2)(c2ccccc2)c2ccccc2)cc2c1OCO2`, for which the growth with SK-MEL-2 melanoma is 6.71% (active); in the assay with EKVX NSCLC, 28.3%; in the assay with SN12C renal it was 35.9%; with UO-31 renal it was 88.2%; in the assay with TK-10 renal, 19.5%; in the assay on ACHN renal, 91.8%. The growth was 86% with CAKI-1 renal; 45.9% in the assay on A498 renal; 41.3% with CCRF-CEM leukemia; 53.5% with MOLT-4 leukemia; 9.71% (active) in the assay with RPMI-8226 leukemia; 29.5% in the assay with OVCAR-8 ovarian. Besides, the growth in the assay with OVCAR-5 ovarian was 59.1%; in the assay with OVCAR-4 ovarian it was 12.4%; with SK-OV-3 ovarian, 82.4%; in the assay on IGROV1 ovarian, 28.8%; with OVCAR-3 ovarian it was 19.7%; in the assay with HS 578T breast it was 45.5%. Moreover, the growth in the assay on NCI/ADR-RES ovarian was 101%.

In the case of `CCCCN(CCCC)CC(C)(C)C(O)c1ccc(OC)c2ccccc12` (stereo unspecified), the growth in the assay on SK-MEL-2 melanoma was 76.7%; with EKVX NSCLC, 44%; with SN12C renal, 46.7%; in the assay with UO-31 renal, 34.1%; in the assay with TK-10 renal, 51.4%; in the assay on ACHN renal, 56.5%. In addition, the growth with CAKI-1 renal was 23.1%; in the assay with A498 renal, 59.3%; in the assay with CCRF-CEM leukemia, 50%; in the assay with MOLT-4 leukemia, 27.6%; in the assay with RPMI-8226 leukemia it was 4.33% (active); in the assay with OVCAR-8 ovarian, 74.2%. Besides, the growth with OVCAR-5 ovarian is 57.6%; in the assay on OVCAR-4 ovarian, 56.7%; with SK-OV-3 ovarian, 79.1%; in the assay with IGROV1 ovarian it was -13.4% (active); with OVCAR-3 ovarian it was -11.9% (active); with HS 578T breast it was 55.7%. For the same molecule, in the assay on NCI/ADR-RES ovarian, the growth was 49.3%.

As to `COc1cccc(-c2nc3sccn3c2/C=C/C(=O)c2ccc(C(F)(F)F)cc2)c1`, the growth in the assay on SK-MEL-2 melanoma is 79.1%; with EKVX NSCLC, 94.2%; with SN12C renal it was 76.7%; in the assay with UO-31 renal, 56.3%; in the assay with TK-10 renal, 89.7%; in the assay with ACHN renal, 94.7%. Further, the growth with CAKI-1 renal was 84.7%; in the assay with A498 renal it was 52.7%; with CCRF-CEM leukemia, 66.8%; in the assay on MOLT-4 leukemia, 48.5%; with RPMI-8226 leukemia, 46.5%; with OVCAR-8 ovarian it was 81.1%. The growth is 92.5% in the assay with OVCAR-5 ovarian; 92.9% in the assay on OVCAR-4 ovarian; 77.3% with SK-OV-3 ovarian; 92.8% with IGROV1 ovarian; 78.9% in the assay with OVCAR-3 ovarian; 80% in the assay on HS 578T breast. In addition, the growth in the assay on NCI/ADR-RES ovarian is 89.8%.

Turning to `CCCCCCN(CCCCCC)c1ccc(/C=C2/SC(=O)N(c3nc(N4CCCC4)nc(N4CCCC4)n3)C2=O)c(C)c1`, the growth is 53.9% with SK-MEL-2 melanoma; 87.2% in the assay on EKVX NSCLC; 59.9% in the assay on SN12C renal; 52.9% in the assay with UO-31 renal; 85.8% with TK-10 renal; 68.5% in the assay on ACHN renal. The growth in the assay on CAKI-1 renal was 82.5%; in the assay on A498 renal it was 60.9%; with CCRF-CEM leukemia it was 54.1%; in the assay with MOLT-4 leukemia it was 38.1%; in the assay with RPMI-8226 leukemia it was 42%; in the assay on OVCAR-8 ovarian, 66.1%. Besides, the growth in the assay with OVCAR-5 ovarian is 104%; with OVCAR-4 ovarian, 51.9%; with SK-OV-3 ovarian it was 91.3%; in the assay with IGROV1 ovarian, 77.3%; with OVCAR-3 ovarian it was 63.2%; with HS 578T breast, 78.4%. Further, in the assay on NCI/ADR-RES ovarian, the growth is 71.3%.

As to `CC1(C)CC(=O)CC2(C1)N=C(N)Nc1nc3ccccc3n12` (stereo unspecified), the growth in the assay with SK-MEL-2 melanoma was 100%; with EKVX NSCLC it was 102%; in the assay on SN12C renal, 100%; with UO-31 renal, 96.6%; in the assay with TK-10 renal, 105%; with ACHN renal it was 91.9%. Further, the growth was 105% in the assay on CAKI-1 renal; 99.7% in the assay with A498 renal; 93% with CCRF-CEM leukemia; 82.3% with MOLT-4 leukemia; 94.4% in the assay on RPMI-8226 leukemia; 104% with OVCAR-8 ovarian. Besides, the growth in the assay on OVCAR-5 ovarian is 98.7%; in the assay on OVCAR-4 ovarian, 91.7%; in the assay with SK-OV-3 ovarian it was 101%; in the assay with IGROV1 ovarian it was 90.5%; with OVCAR-3 ovarian, 111%; in the assay with HS 578T breast, 137%. The growth with NCI/ADR-RES ovarian is 106%.

Regarding `OC(COc1ccccc1Cl)COc1ccccc1Cl`, the growth in the assay with SK-MEL-2 melanoma was 107%; in the assay on EKVX NSCLC, 106%; in the assay on SN12C renal, 97%; with UO-31 renal, 82.1%; with TK-10 renal, 102%; in the assay with ACHN renal, 97.3%. Moreover, the growth with CAKI-1 renal is 106%; in the assay on A498 renal, 85.2%; in the assay with CCRF-CEM leukemia, -46.3% (active); in the assay on MOLT-4 leukemia, 92.3%; in the assay on RPMI-8226 leukemia, 81.5%; in the assay on OVCAR-8 ovarian, 109%. For the same molecule, the growth in the assay with OVCAR-5 ovarian is 81.9%; in the assay with OVCAR-4 ovarian, 105%; in the assay with SK-OV-3 ovarian, 107%; in the assay on IGROV1 ovarian, 96.7%; in the assay on OVCAR-3 ovarian it was 118%; in the assay on HS 578T breast, 102%. For the same molecule, the growth in the assay with NCI/ADR-RES ovarian is 95.9%.

For `Cc1nn(-c2ccccc2)c(Oc2ccc(Cl)cc2)c1/C=N\N=c1/sc2ccccc2n1C`, the growth is 78.1% in the assay on SK-MEL-2 melanoma; 85.5% in the assay with EKVX NSCLC; 88.4% with SN12C renal; 62.1% in the assay on UO-31 renal; 117% in the assay with TK-10 renal; 93.9% in the assay with ACHN renal. For the same molecule, the growth in the assay on CAKI-1 renal was 81.3%; with A498 renal, 92.2%; in the assay with CCRF-CEM leukemia, 86.8%; with MOLT-4 leukemia it was 74.1%; in the assay on RPMI-8226 leukemia, 77.4%; in the assay on OVCAR-8 ovarian it was 89.1%. In addition, the growth in the assay with OVCAR-5 ovarian is 106%; in the assay on OVCAR-4 ovarian, 106%; in the assay with SK-OV-3 ovarian, 74.2%; in the assay with IGROV1 ovarian, 84.7%; in the assay on OVCAR-3 ovarian, 101%; in the assay with HS 578T breast it was 78.8%. Also, the growth with NCI/ADR-RES ovarian is 98.1%.

As for `CCOc1ccccc1-n1c(CN2CCN(C(=O)COc3ccc(CNCCCCCCN4C5CCCC4CC(OC(=O)Nc4cc(C)ccc4OC)C5)cc3)CC2)nc2ccccc2c1=O` (stereo unspecified), the growth in the assay with SK-MEL-2 melanoma was -90.9% (active); in the assay on EKVX NSCLC, -92.1% (active); with SN12C renal, -91% (active); in the assay with UO-31 renal it was -98.5% (active); in the assay with TK-10 renal, -86.3% (active); in the assay on ACHN renal, -100% (active). Also, the growth is -100% (active) in the assay on CAKI-1 renal; -93.4% (active) with A498 renal; -64.9% (active) in the assay with CCRF-CEM leukemia; -68% (active) with MOLT-4 leukemia; -56.8% (active) in the assay on RPMI-8226 leukemia; -88.4% (active) with OVCAR-8 ovarian. The growth with OVCAR-5 ovarian was -91.5% (active); in the assay on OVCAR-4 ovarian, -84.7% (active); in the assay with SK-OV-3 ovarian, -98.7% (active); with IGROV1 ovarian, -77.4% (active); in the assay on OVCAR-3 ovarian, -91.6% (active); in the assay with HS 578T breast, -42.2% (active). Also, the growth in the assay with NCI/ADR-RES ovarian is 67%.

The record behind these values is PubChem BioAssay (NCI).
